The full ranking holds about 33,000 sequences; the median of “E-score (-0.5 to 0.5)” is about -0.053, and the highest 2% start at about 0.37. The list comes from a sample in which the highest values are over-represented; it also holds similar and randomly drawn sequences.
What follows are sequences tested against Hap1 (UniProt P0CE41) (assay: PBM E-score (8-mer binding enrichment) (E-score (-0.5 to 0.5)); higher = stronger / more preferred TF binding). Settings: protein concentration: 200 nM; construct: GST-DNA-binding domain.
Experimental: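 Universal 'all 10-mer' protein binding microarrays (Agilent AMADID 015681) probed with GST-tagged S. cerevisiae TFs (full-length or DBD) made by in vitro transcription/translation (PURExpress), about 100-200 nM. Bound TF was detected with fluorescent anti-GST. Each ungapped 8-mer (which stands for itself and its reverse complement) is scored by the PBM enrichment score (E-score), a modified Wilcoxon-Mann-Whitney statistic from -0.5 to +0.5, computed with the Universal PBM Analysis Suite. Scale: above 0.35 generally sequence-specific binding.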

UniProt P0CE41, sequence (P0CE41 whole entry, the tested form may be a part): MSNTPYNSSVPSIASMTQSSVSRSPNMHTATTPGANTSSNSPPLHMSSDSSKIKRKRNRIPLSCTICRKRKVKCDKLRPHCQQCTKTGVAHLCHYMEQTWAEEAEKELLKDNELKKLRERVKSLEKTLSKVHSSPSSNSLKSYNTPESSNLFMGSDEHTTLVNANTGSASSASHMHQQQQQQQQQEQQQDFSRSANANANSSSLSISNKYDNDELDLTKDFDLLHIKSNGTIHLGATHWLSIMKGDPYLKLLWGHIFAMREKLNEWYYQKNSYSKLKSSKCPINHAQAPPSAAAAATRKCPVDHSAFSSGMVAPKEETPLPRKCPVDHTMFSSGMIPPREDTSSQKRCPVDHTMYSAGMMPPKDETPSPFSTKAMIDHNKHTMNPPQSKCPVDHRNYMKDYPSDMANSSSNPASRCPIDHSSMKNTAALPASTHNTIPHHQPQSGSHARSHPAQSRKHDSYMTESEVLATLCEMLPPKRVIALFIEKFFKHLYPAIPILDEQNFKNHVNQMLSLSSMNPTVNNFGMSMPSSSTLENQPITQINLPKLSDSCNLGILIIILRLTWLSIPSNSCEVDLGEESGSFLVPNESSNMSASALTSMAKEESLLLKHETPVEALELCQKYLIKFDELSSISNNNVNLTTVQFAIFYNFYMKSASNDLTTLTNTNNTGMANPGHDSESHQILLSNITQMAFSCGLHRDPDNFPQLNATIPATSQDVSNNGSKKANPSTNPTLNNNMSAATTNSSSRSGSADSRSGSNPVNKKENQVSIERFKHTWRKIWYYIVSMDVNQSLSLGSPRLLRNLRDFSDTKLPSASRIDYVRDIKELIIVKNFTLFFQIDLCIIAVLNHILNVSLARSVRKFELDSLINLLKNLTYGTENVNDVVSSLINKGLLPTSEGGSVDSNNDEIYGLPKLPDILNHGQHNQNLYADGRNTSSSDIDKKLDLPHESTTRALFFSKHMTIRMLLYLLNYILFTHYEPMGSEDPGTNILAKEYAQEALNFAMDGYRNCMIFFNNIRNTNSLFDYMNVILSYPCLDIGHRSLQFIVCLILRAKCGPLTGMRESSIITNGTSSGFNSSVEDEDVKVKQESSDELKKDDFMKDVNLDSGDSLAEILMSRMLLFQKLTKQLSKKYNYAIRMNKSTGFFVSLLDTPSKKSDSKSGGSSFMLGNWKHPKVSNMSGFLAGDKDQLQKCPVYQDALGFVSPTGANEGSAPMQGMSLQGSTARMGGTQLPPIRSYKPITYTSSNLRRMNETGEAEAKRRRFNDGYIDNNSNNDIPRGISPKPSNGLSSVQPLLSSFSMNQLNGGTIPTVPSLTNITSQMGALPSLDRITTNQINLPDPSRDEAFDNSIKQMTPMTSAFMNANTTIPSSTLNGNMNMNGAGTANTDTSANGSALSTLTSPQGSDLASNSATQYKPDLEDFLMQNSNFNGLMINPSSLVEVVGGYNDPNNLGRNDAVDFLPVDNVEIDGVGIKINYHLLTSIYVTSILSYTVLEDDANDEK

| Sequence | PBM E-score |
| --- | --- |
| ACGATCGG | 0.258 |
| GTGTCCGA | 0.339 |
| ATGGTGTG | -0.303 |
| GGGATGTA | 0.124 |
| CCCCGGTA | 0.334 |
| CCGCCCGA | 0.37 |
| ATAACGGA | 0.414 |
| AGATCGGA | 0.376 |
| AGTTCCGA | 0.395 |
| GTCGCGAC | 0.244 |
| CTGGACGA | -0.158 |
| CTCGGTCC | 0.35 |
| AAAAGCCG | 0.414 |
| ATTCTCCC | 0.0268 |
| ATCCTCGA | -0.107 |
| AGTCGGAC | 0.318 |
| CCCTCACG | -0.262 |
| CTAAAACC | 0.291 |
| GCGGACGA | 0.366 |
| AACGGATT | 0.338 |
| CATGTCCA | -0.0578 |
| CGCCCTCA | -0.149 |

| Sequence | PBM E-score |
| --- | --- |
| AAATCGGA | 0.344 |
| CACTCCGC | 0.156 |
| CGGTCTTA | 0.404 |
| TAGCTTAA | -0.135 |
| CGGCGGAC | 0.38 |
| CGCACACA | -0.0394 |
| ACCGGGTC | 0.194 |
| GCGATAGC | 0.00865 |
| CCCGACGG | 0.331 |
| AGGCCGGC | 0.271 |
| CCCCGGAG | 0.393 |
| GAGCCGGC | 0.339 |
| CCCACCGG | 0.374 |
| ACGTCTAC | -0.179 |
| GCCGAGCA | 0.236 |
| ATACTCCA | -0.15 |
| AACTCAGG | -0.116 |
| AACCCGAC | 0.32 |
| ACCGGGCC | 0.373 |
| CGCCGTTA | 0.291 |
| AAGTCGGG | 0.153 |
| AGTTGATG | -0.292 |

| Sequence | PBM E-score |
| --- | --- |
| CAACTCCG | 0.398 |
| AGCCCTAC | -0.129 |
| GGAAGCCA | -0.0815 |
| AAACGGAG | 0.258 |
| GAACCGGC | 0.239 |
| ACGCCTAC | -0.0649 |
| ACGACCGA | 0.275 |
| ACATCCGA | 0.382 |
| GAGGGCGA | 0.0665 |
| CCGAAAAG | 0.311 |
| ATTCCAAG | -0.177 |
| CCTCCGCG | 0.198 |
| GCCCGACA | 0.255 |
| ACTCGGAT | 0.311 |
| ATCGGTAA | 0.31 |
| AGACCGAT | 0.35 |
| CTTCTAGA | -0.156 |
| AGCTTTTG | -0.167 |
| AGGACGAG | -0.282 |
| AATTCCGT | 0.414 |
| CCCACCGC | 0.153 |
| GTCCTTCA | -0.162 |

| Sequence | PBM E-score |
| --- | --- |
| GAAATCGC | 0.196 |
| TAGCACCA | -0.14 |
| GAAACAGC | 0.0614 |
| CAACTCCA | -0.0501 |
| AGTTTTTA | -0.141 |
| CTCCGAGC | 0.386 |
| GCGTCCGA | 0.305 |
| AAAACCGA | 0.396 |
| CGTCCGCC | 0.281 |
| CTCGGACA | 0.415 |
| CCCCCGAA | 0.312 |
| GACGGGGC | 0.0768 |
| ATCGGACC | 0.4 |
| ATAACTCG | 0.205 |
| AGTTGAGC | -0.188 |
| ATACGTCA | 0.0245 |
| GCCTTAGA | -0.04 |
| GTATCCCA | -0.135 |
| AAAGGCGC | -0.0167 |
| CACTGACG | -0.147 |
| ATCGCCCG | 0.372 |
| ACTCTTGG | -0.22 |

| Sequence | PBM E-score |
| --- | --- |
| GGGCGGAA | 0.267 |
| CGGGCTTC | 0.307 |
| CCACCGAG | 0.14 |
| ATCGAATG | -0.076 |
| AATTCCAT | 0.0073 |
| ATGGACGA | 0.0824 |
| ACGACCGG | 0.292 |
| ACCCGGAT | 0.322 |
| AAATACGA | -0.0883 |
| GTCCGAGA | 0.437 |
| CCCGAGCG | 0.354 |
| AGCGCAGG | 0.00092 |
| CCGGTGGA | 0.39 |
| TTAGAAAA | -0.0981 |
| AGGAAACA | -0.0825 |
| CATCACAG | -0.258 |
| ATCGGCAC | 0.315 |
| GAGTCCGC | 0.249 |
| CCGGAATA | 0.357 |
| ACTCCCAG | -0.0473 |
| CGCCGATA | 0.426 |
